DT40 TDP1 no CPT: qHTS for Inhibitors of human tyrosyl-DNA phosphodiesterase 1 (TDP1): qHTS in cells in absence of CPT; 420,000 tested, 15% active; DT40 Tdp1-/- hTDP1 cells, no CPT, ATP luminescence, 48 h; Potency, µM (doses to about 46.2 µM), inactives show top-dose activity change, negative = growth inhibition, actives largely listed as inhibitors; note: potency is the fitted concentration of half-maximal effect; nearly all actives have a fitted effect of over 55% in size
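Growth of hTDP1-complemented DT40 Tdp1-knockout cells is measured by ATP luminescence after at least 48 hr compound exposure at 37 °C, with DMSO substituting for the 20 nM CPT used in the parallel screen.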
TDP1 cell CPT: growth inhibition of DT40 Tdp1-/-;hTDP1 cells with camptothecin (screen for TDP1 inhibitors) | chicken DT40 Tdp1-/-;hTDP1 cells + 20 nM CPT, ATP luminescence, 48 h | Potency, µM (series often up to 46.2 µM), for inactives: top-dose activity change, negative = growth inhibition, most hits filed as inhibitors | 420,000 tested, 12% active; note: potency is the fitted concentration of half-maximal effect; nearly all actives have a fitted effect of over 55% in size
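Chicken DT40 Tdp1-/- cells complemented with human TDP1, 400 cells/well, exposed to compounds plus 20 nM camptothecin for at least 48 h at 37 C; viability read as ATP content by CellTiter-Glo luminescence.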
HT1080-NT tox: kills 2HG-producing HT-1080-NT fibrosarcoma cells. HT-1080-NT fibrosarcoma viability, CellTiter-Glo ATP luminescence, 48 h. Potency, µM (doses to about 46.1 µM), for the others: top-dose activity, negative = less viability, actives largely listed as cytotoxic. 360,000 tested, 1.6% active;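 note: NT is the 2HG producing partner of a matched IDH1 knockdown line; potency is the fitted concentration of half-maximal effect; 0% = DMSO-treated cells and -100% = media-only wells without cells; nearly all actives have a fitted effect of over 55% in size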
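750 cells/well, RPMI + 5% FBS; 2 h settle, compound pin-transfer, 48 h at 37 degrees C. CellTiter-Glo 10 min RT, luminescence. Normalized to DMSO and media-only wells.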
uPA generation: cell surface uPA generation inhibition. cell surface uPA generation assay, qHTS. Potency, µM (series often up to 38.3 µM), for inactives: top-dose activity change, negative = inhibition, actives largely listed as inhibitors. 330,000 tested, 0.31% active. AID 540303; active = well fitted inhibition curve with a large enough effect; inconclusive = small, poorly fitted or top-dose-only effect; inactive = no such curve, though single readings can be large or run the other way; tested in mouse RAW 264.7 cells; note: potency is the fitted concentration of half-maximal effect; nearly all actives have a fitted effect of over 55% in size
IL1B secr inh: inhibitors of inflammasome signaling (IL-1 beta secretion); 360,000 tested, 4.7% active; THP-1 LPS/ATP IL-1B secretion, AlphaLISA, 16 h; active compounds read low; AID 743279; activity change, % at 57.5 µM; in the data active = activity change below about -50%; inconclusive = mostly about -30% to -49%
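THP-1 cells pretreated 1 hr with compounds (up to 57.5 uM final), then stimulated with LPS (250 ng/mL final) plus ATP (1.25 mM final); secreted IL-1B measured by AlphaLISA after 16 hr, decreased signal indicating inhibition.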
HT1080 IDH1KD tx: toxicity to HT-1080 IDH1 knockdown cells (counter line). Potency, µM (highest dose often 46.1 µM), without a hit: at the top dose activity, negative = toxicity, actives largely listed as cytotoxic. 360,000 tested, 2% active. HT-1080 IDH1 knockdown viability, ATP luminescence, 48 h;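 note: potency is the fitted concentration of half-maximal effect; 0% = DMSO wells and -100% = cell-free medium wells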
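CellTiter-Glo luminescence after 48 h compound exposure at 37 degrees C of IDH1-knockdown HT-1080 cells in 5% FBS RPMI. %Activity scaled between DMSO wells and cell-free media wells, with curves fitted and assigned curve classes.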
An asterisk follows results filed as active; ? = inconclusive; . = no result given; ! = a repeat was not active; [ ] = another dose, or the depositor's remark. Rows were chosen to be rich in hits. Some 19% of all compounds tested hit in one or more screens of this group. Unless noted, calls come from the whole dose curve; as a rule, active = well fitted curve in the direction sought with a large enough effect; inconclusive = small, poorly fitted or top-dose-only effect, or another doubt; inactive = no such curve, though single readings can be large; an effect the other way counts as inactive or inconclusive. Unless noted, % is set by controls: 0 for no effect and ±100 for the full control effect.

SMILES	DT40 TDP1 no CPT	TDP1 cell CPT	HT1080-NT tox	uPA generation	IL1B secr inh	HT1080 IDH1KD tx
CCOC(=O)c1ccc(CC(=O)c2ccc(O)cc2O)o1	13µM*	?	9.1%	6.4%	0.0	-1.3%
Nc1ccc(CC(N)c2csc(Nc3cc(Oc4ccccc4)ncn3)n2)cc1 (stereo not drawn)	23.1µM*	?	?	.	-85.3*	?
CCOP(=O)(Nc1ccc2oc(=O)c3ccccc3c2c1)OCC	?	?	-0.1%	-13.8%	-1.4	-4.8%
O=C(Nc1ccc(Oc2ccc(NC(=O)Nc3ccc([N+](=O)[O-])cc3)cc2)cc1)Nc1ccc([N+](=O)[O-])cc1	2.06µM*	2.31µM*	?	-0.4%	-87.6*	?
COCc1cc(Sc2ccc(Cl)cc2)nc(C)n1	-8.6%	?	-11.7%	-3.4%	15.5	-3.6%
COc1ccc(N2CCN(C(=O)COC(=O)Cc3c(F)cccc3Cl)CC2)cc1	-9.9%	?	6.4%	2.6%	10.8	1.3%
COc1ccc(C(=O)/C=C/Nc2ccc(NC(C)=O)cc2)cc1OC	?	16.4µM*	?	.	-10.4	?
O=C(Nc1nnc([C@@H]2C[C@H](O)[C@@H](CO)O2)s1)c1c(F)cccc1F	-4.0%	-2.0%	28.9%	.	-55.6*	0.4%
CCC1CN(C(=O)N2CCC(C(=O)NCCc3ccccc3Cl)CC2)c2cc(C)ccc2O1 (stereo not drawn)	20.6µM*	16.4µM*	.	.	.	.
Oc1cccc2c(CC(O)c3c[nH]c4ccccc34)ccnc12 (stereo not drawn)	11.2µM*	?	.	.	.	.
CN(c1ccc(Cl)cc1)c1cc2c(c3c1ccn3C)C1CCC2O1 (stereo not drawn)	23.1µM*	?	-15.7%	.	8.1	-22.0%
O=c1c2ccccc2nc(SCc2ccc([N+](=O)[O-])cc2)n1CCCO	6.51µM*	10.3µM*	?	-6.1%	-12.8	?
COc1cc2cc(-c3ccc(O)cc3O)nc(C)c2cc1OC	6.51µM*	10.3µM*	-11.8%	-18.3%	-72.6*	?
C[C@@H]1CN([C@@H](C)CO)S(=O)(=O)c2ccc(Br)cc2O[C@H]1CN(C)Cc1ccc(-c2ccccc2)cc1	5.8µM*	20.6µM*	?	.	-27.8	20.6µM*
Cc1ncc2c(c1CNS(=O)(=O)c1cccs1)CCN(C(=O)/C=C/c1ccc(F)cc1F)C2	?	1.6%[9.04 µM]	.	.	.	.
Cc1ccc(C(=O)CCNc2ccc(Br)cc2)o1	12.6µM*	12.6µM*	-0.9%	-0.1%	-19.9	-9.1%
O=C(NCCC1=CCCCC1)C1CCN(S(=O)(=O)N2CCOCC2)CC1	-27.1%	-26.7%	-17.5%	.	6.9	-3.6%
Cc1cccc(NC(=O)CNC(=O)COc2ccc(-c3ccc(C#N)cc3)cc2)c1C	13µM*	-22.5%	-4.3%	-1.9%	5.3	-4.1%
CC12CCC(=O)C=C1CCC1C2C(O)CC2(C)C1CCC2(O)C(=O)COC(=O)COCC(=O)O (stereo not drawn)	-12.2%	12.0%	?	-2.4%	-50.3*	?
CC(=O)c1ccc(OC(C)C(=O)NCC2(N3CCOCC3)CCCCC2)cc1 (stereo not drawn)	?	?	7.5%	6.2%	21.9	4.2%
O=C(C[n+]1cc(-c2ccc(Cl)c(Cl)c2)n2c1CCC2)N1c2ccccc2Sc2ccccc21	23.1µM*	16.4µM*	?	4.3%	-25.3	?
O=C(/C=C/c1ccco1)Nc1cccc(S(=O)(=O)N2CCOCC2)c1	-13.0%	-8.9%	22.3%	-12.3%	-6.3	?
CC[C@]1(C(=O)OC)[C@H]2C(=O)N(Cc3ccccc3)C(=O)[C@H]2[C@H]2CN(C)C(=NCc3ccccc3)N21	-9.0%	-7.1%	9.3%	2.1%	-12.9	9.2%
CCCCN(CC)CCNC(=O)c1cc2c(=O)[nH]c3ccccc3c2n1C	16.4µM*!	14.6µM*!	0.1%	1.0%	-13.2	-1.2%
CN1c2ccsc2/C(=N/Nc2ccc(F)cc2)CS1(=O)=O	2.59µM*	2.06µM*	-24.9%	-5.0%	22.9	?
SMILES	DT40 TDP1 no CPT	TDP1 cell CPT	HT1080-NT tox	uPA generation	IL1B secr inh	HT1080 IDH1KD tx
CCCC(=O)Nc1nc2c(ncn2[C@@H]2O[C@H]3COP(=O)(O)O[C@@H]3[C@@H]2OC(=O)CCC)c(=O)[nH]1	-12.5%	4.5%	.	.	.	.
COc1ccc(NC(=O)N(Cc2ccco2)C2CCN(C(C)=O)CC2)c(OC)c1	?	0.2%	.	.	.	.
Cn1c(=O)[nH]c(=O)c2c1nc(N1CCCCCC1)n2CCCSc1nc2ccccc2o1	29.1µM*	?	10.9%	-1.9%	-15.7	10.8%
O=C(NCc1ccccc1)c1cc(C2CCCCN2C(=O)OCCF)on1 (stereo not drawn)	-9.5%	1.0%	0.9%	.	2.6	8.3%
CCOC(=O)[C@@H]1[C@H]2COc3ccc(Br)cc3[C@@H]2N2C(=O)N(c3ccc(Br)cc3)C(=O)[C@@]12C	?	?	9.2%	9.9%	-1.5	-17.6%
Cc1ccc(CN2C[C@H](Sc3ccccn3)C[C@H]2C(=O)Nc2ccc3sc(C)nc3c2)c(C)c1	-16.1%	20.1%[9.04 µM]	.	.	.	.
CCc1ccc(Nc2n[n+](-c3ccccc3)c(-c3cc(OC)c(OC)cc3Br)s2)cc1	?	16.4µM*	-16.0%	-11.3%	-17.6	-7.4%
O=S(=O)(Nc1ccc(-c2csc(-c3ccccc3)n2)cc1)c1ccc(F)cc1	?	?	-6.6%	9.4%	-100.9*	-5.2%
O=C(Nc1ncccc1O)c1ccc(S(=O)(=O)Nc2ccccc2)cc1	5.17µM*	5.17µM*	13µM*	-16.6%	29.7	9.2µM*
COCCNC(=O)C(C#N)c1nc2ccccc2nc1N1CCCCCC1 (stereo not drawn)	-11.7%	-14.2%	8.8%	-3.3%	-70.5*	-6.6%
Nc1nccc(/C=C/c2c(Cl)cccc2Cl)n1	?	-9.4%	?	-8.8%	.	?
